Our source for the outcome and AC50 values is PubChem BioAssay (EPA / NIEHS).

Broadly, the AC50 is the midpoint of the concentration-response curve, whichever way the signal moves.

Several values for one entry are separate records, joined by “and”; a condition that tells them apart may be missing. Equal values may be shown once. More than one record can exist for a structure, and the calls need not agree. Activity calls are given as the source filed them. The calls were made as follows: active = hit-call score of the fitted dose curve at least 0.9, where 1 is the maximum; inactive = score below 0.9.

The nature of the experiment: BSK_IMphg_SRB: Viability Assessment in the BioMAP Diversity Plus: IMphg Assay (AID 2284292). The conditions noted are these: primary human endothelial cells with macrophages. As to the method:
BSK_IMphg is a cell-based, multiplexed-readout assay that uses venular endothelial cells and macrophages, a human vascular primary cell, with measurements taken at 24 hours after chemical dosing in a microplate: 96-well plate.BSK_IMphg_SRB is an assay component measured in the BSK_IMphg assay. It measures […] related to cell death using Sulforhodamine staining technology.Data from the assay component BSK_IMphg_SRB was analyzed at the endpoint, BSK_IMphg_SRB, in the positive analysis fitting direction relative to DMSO as the negative control and baseline of activity. Using a type of viability reporter, gain or loss-of-signal activity can be used to understand protein changes. To generalize the intended target to other relatable targets, this assay endpoint is annotated to the 'cell morphology' intended target family, where the subfamily is 'cell conformation'.
The levels of cell surface (or secreted, indicated by the prefix "s") biomarker endpoints were measured by ELISA. Overt cytotoxicity to cells in confluent adherent cultures (all systems other than the BT system) was assessed by measuring total protein levels using sulforhodamine B (SRB) staining in parallel cultures at the time of biomarker measurements, indicated as SRB endpoints. For proliferation assays for adherent cell types, individual cell types are cultured at sub-confluence and relative cell numbers quantified by SRB staining at time points optimized for each system (48 h: 3C and CASM3C systems; 72 h: BT and HDF3CGF systems; 96 h: SAg system). SRB was performed by staining cells with 0.1% SRB after fixation with 10% TCA and reading wells at 560 nm.Viability and proliferation of PBMC (T cells) was quantified by Alamar Blue reduction for the SAg and BT systems. For PBMC viability (referred to as PBMC Cytotoxicity within the assay endpoint names), cells were plated (75,000/well in a 96-well plate) and then chemical samples added for 1 h before addition of activators, SEB and TSST-1 (20 ng/mL final concentration each). Cells were incubated for 90 h. Then, Alamar Blue (20 uL/well) (Invitrogen, Cat DAL1100) was added for 6 h, and the plates were read with a fluorescence microplate reader at 546/580 nm (excitation/emission). For PBMC proliferation, cells were plated and activated as above but incubated for only 16 h prior to addition of Alamar Blue. Plates were read after 6 h.
In the case of `C=CC(=O)OCCC(F)(F)C(F)(F)C(F)(F)C(F)(F)F`, the result was inactive.

As for `NCC(F)(F)C(F)(F)C(F)(F)C(F)(F)C(F)(F)C(F)(F)F`, the outcome was inactive.

On to `OCC(F)(F)C(F)(F)C(F)(F)C(F)(F)C(F)(F)C(F)(F)C(F)(F)C(F)(F)CO`, for which the AC50 is 52.9 µM (active) and 54 µM (active).

In the case of `OCC(O)CC(F)(F)C(F)(F)C(F)(F)C(F)(F)C(F)(F)C(F)(F)C(F)(F)C(F)(F)F` (stereo not given), the result was inactive.

In the case of `NC(=O)C(F)(F)C(F)(F)C(F)(F)F`, the outcome was inactive.

Turning to `FC(F)(F)C(F)(F)C(F)(F)C(F)(F)C(F)(F)C(F)(F)C(F)(F)CCI`, the result was inactive.

Consider `CCOC(=O)CC(=O)C(F)(F)C(F)(F)F`, for which the result was inactive.

As to `O=S(=O)(OCC(F)(F)F)C(F)(F)C(F)(F)C(F)(F)C(F)(F)F`, the outcome was inactive.

In the case of `C=CC(=O)OCC(F)(F)C(F)(F)C(F)(F)C(F)(F)C(F)(F)C(F)(F)C(F)(F)C(F)F`, the outcome was inactive.

For the compound `NC(=O)C(F)(F)C(F)(F)C(F)(F)C(F)(F)C(N)=O`, the result was inactive.

As to `OCC(O)CC(F)(F)C(F)(F)C(F)(F)C(F)(F)F` (stereo not given), the outcome was inactive.

As for `O=C(F)C1(F)C(F)(F)C(F)(F)C(F)(F)C(F)(F)C1(F)F`, the outcome was inactive.

Take `NC(O)(C(F)(F)F)C(F)(F)F`: the outcome was inactive.

For the compound `NC(=O)C(F)(F)C(F)(F)C(F)(F)C(F)F`, the outcome was inactive.

As for `FC(F)(F)C(F)(F)C(F)(F)CC1CO1` (stereo not given), the result was inactive.

Take `CNS(=O)(=O)C(F)(F)C(F)(F)C(F)(F)C(F)(F)C(F)(F)C(F)(F)C(F)(F)C(F)(F)F`: the outcome was inactive.

`C=CC(=O)OCC(F)(F)C(F)(F)C(F)(F)COC(=O)C=C`: the outcome was inactive and the AC50 is 43.8 µM (active).

As to `C[Si](Cl)(Cl)CCC(F)(F)C(F)(F)C(F)(F)C(F)(F)C(F)(F)C(F)(F)F`, the outcome was inactive.

Consider `O=C(Cl)C(F)(F)C(F)(F)C(F)(F)C(F)(F)C(F)(F)C(F)(F)C(F)(F)F`, for which the result was inactive.

For the compound `O=C(O)C(F)(F)C(F)(F)C(F)(F)C(F)(F)C(F)(F)C(F)(F)C(F)F`, the outcome was inactive.

Turning to `OC(O)C(F)(F)C(F)(F)F`, the result was inactive.

Regarding `O=C(O)CCC(F)(F)C(F)(F)C(F)(F)C(F)(F)C(F)(F)C(F)(F)C(F)(F)F`, the result was inactive.

Regarding `COC(F)(C(F)F)C(F)(F)F` (stereo not given), the result was inactive.

For `CCN(CCO)S(=O)(=O)C(F)(F)C(F)(F)C(F)(F)C(F)(F)C(F)(F)C(F)(F)C(F)(F)C(F)(F)F`, the concentration at half-maximal activity (AC50) is 30 µM (active).

For `O=C(O)C(F)(F)C(F)(F)C(F)(F)C(=O)O`, the result was inactive.

For `CN(C(=O)C(F)(F)C(F)(F)C(F)(F)F)[Si](C)(C)C`, the outcome was inactive.

Consider `CO[Si](C)(CCC(F)(F)C(F)(F)C(F)(F)C(F)(F)C(F)(F)C(F)(F)F)OC`, for which the result was inactive.

As to `O=S(=O)(O)CCC(F)(F)C(F)(F)C(F)(F)C(F)(F)F`, the result was inactive.

`O=C(Cl)C(F)(F)C(F)(F)C(F)(F)C(F)(F)C(F)(F)C(F)(F)F`: the outcome was inactive.

For `O=C(O)C(F)(F)C(F)(F)C(F)(F)OC(F)(C(F)(F)F)C(F)(F)F`, the outcome was inactive.

In the case of `O=C(O)C(F)(F)C(F)(F)C(F)(F)OC(F)(F)F`, the outcome was inactive.

Take `OCC(F)(F)C(F)(F)C(F)(F)C(F)(F)C(F)(F)C(F)(F)CO`: the result was inactive.

On to `O=C(O)CCC(F)(F)C(F)(F)C(F)(F)F`, for which the result was inactive.

Take `O=C(O)C(F)(F)OC(F)(F)C(F)(F)OC(F)(F)C(F)(F)OC(F)(F)F`: the result was inactive.

For the compound `FC(F)(F)C(F)(F)C(F)(F)C(F)(F)C(F)(F)C(F)(F)CC[Si](Cl)(Cl)Cl`, the outcome was inactive.

With `NCC(F)(F)C(F)(F)C(F)(F)C(F)(F)C(F)(F)C(F)(F)C(F)(F)C(F)(F)F`, the result was inactive.

`NC(=O)C(F)(F)C(F)(F)C(F)(F)C(F)(F)C(F)(F)C(F)(F)C(F)(F)F`: the outcome was inactive.

Regarding `OCC(F)(F)C(F)(F)C(F)(F)CO`, the result was inactive.

As for `C=C(C)C(=O)OCC(F)(F)C(F)(F)C(F)(F)C(F)F`, the outcome was inactive.
